This note sets out measurements from PubChem BioAssay (NCI).

Compounds without any hit were thinned out: in the full panel of roughly 83,000, 20% have a hit.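 Plates (96-well) were seeded with cells, treated with compound at one concentration, and incubated for 48 hours before percent growth was determined.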 A number with no mark means an inactive call. The source made the active and inactive calls. How the source made its calls: active means growth percent below 10; inactive means the rest.

The test deals with HL-60(TB) leukemia. Briefly: NCI-60 one-dose screen, 48 h (100 = growth as untreated, 0 = no growth, -100 = all killed). The settings on record: 10 µM unless noted.
In the case of `Cc1ccc(S(=O)(=O)OCCCOS(=O)(=O)c2ccc(C)cc2)cc1`, the growth was 54.4%.

On to `O=C(CCCSc1nc(-c2ccccc2)cc(-c2ccccc2)n1)NO`, for which the growth is -26.2% (active).

Consider `Nc1n[nH]c2ccc([C@@H]3Nc4ccc5cn[nH]c5c4[C@H]4C5CCC(C5)[C@@H]34)cc12` (stereo not given in full), for which the growth was -29.2% (active).

Consider `O=c1[nH][n+](-c2ccc(Br)cc2)no1`, for which the growth was 20.2%.

In the case of `OCCCc1ccccc1`, the growth is 99%.

`CS(=O)(=O)Nc1cc(-c2ccc3ncnc(Nc4ccc(F)c(Cl)c4)c3c2)ccc1Cl`: the growth is 65.3%.

As to `O=C(C(=O)N1CCCC1)c1cn(CCCn2cc(C(=O)C(=O)N3CCCC3)c3cc(Br)ccc32)c2ccc(Br)cc12`, the growth is 86.5%.

As for `CC(=O)OC1/C=C\CC/C=C\C1` (stereo not given), the growth was 101%.

`O=C1OCC2=C1C(c1ccc(Cl)c(Cl)c1)c1cc3c(cc1N2CCO)CCC3` (stereo not given): the growth is -13.1% (active).

For `O=C(Nc1ccc2c(O)cc(S(=O)(=O)O)cc2c1)c1ccc([N+](=O)[O-])cc1`, the growth was 75.3%.

On to `Oc1cc(O)c(Br)cc1Br`, for which the growth is 104%.

Turning to `Cc1cc(N2CCOCC2)nc(N(CCNc2ccnc3cc(Cl)ccc23)Cc2ccco2)n1`, the growth was -65.1% (active).

Regarding `COc1ccccc1CNCCCN1C(=O)c2ccc3c4c(ccc(c24)C1=O)C(=O)N(CCCNCCCCNCCCN)C3=O`, the growth is -54.4% (active).

As to `Fc1ccc(/C=C/c2cc(/C=C/c3ccc(F)cc3)n(-c3cc(F)cc(F)c3)n2)cc1`, the growth was 78.9%.

`CC1c2ccccc2-c2ccccc2N1C` (stereo not given): the growth was 106%.

Regarding `COc1cc(-c2cc(/C=C/C(=O)c3ccc4c(c3)OCO4)[nH]n2)cc(OC)c1OC`, the growth was 91.3%.

In the case of `CCc1ccc(Nc2cc(C)c3ccc(O)cc3n2)cc1`, the growth is 33.9%.

For the molecule `NC1=CSC2=N/C(=C\c3ccc(Cl)cc3)C(=O)N12`, the growth is 39.9%.

For `CC(O)/C=C/C=C/C(O)CC/C=C/C(=O)NCC(C)(C)O` (stereo not given), the growth was 81.1%.

On to `CC(=O)Nc1ccc(C(=O)COc2ccc(/C=C3\CCc4ccccc4C3=O)cc2)cc1`, for which the growth was 102%.

On to `CC(Br)C(O)c1cc2c(cc1Br)OCO2` (stereo not given), for which the growth was 105%.

Consider `CC1(O)COCCCCOc2c(CN)cccc2NC(=O)c2nc(cnc2N)-c2ccc(cc2)S(=O)(=O)C(C)(C)C1` (stereo not given), for which the growth is -54.7% (active).

With `Cc1c2cnccc2c(C)c2c1oc1ccccc12`, the growth was 61.8%.

In the case of `CCn1c(SCC(=O)Nc2cc(C(F)(F)F)ccc2Cl)nc2ccccc2c1=O`, the growth was 19.3%.

Regarding `CCc1ccccc1NC(=O)c1sc2nc3c(cc2c1N)C(=O)CCC3`, the growth was -10.3% (active).

With `COc1ccc(/C=C2\CN(C(=O)CCN3CCC(=NO)CC3)C/C(=C\c3ccc(OC)cc3)C2=O)cc1`, the growth was -14.4% (active).

In the case of `CN(C)CCOc1nc2ccccc2c2c1-c1ccc(Cl)cc1C2=O`, the growth was -27.2% (active).

As to `CSc1nnc(-c2sc3nnc(-c4ccccc4)c(-c4ccccc4)c3c2O)o1`, the growth is 107%.

As for `Cc1cc(N(CCOS(C)(=O)=O)CCOS(C)(=O)=O)ccc1C=Nc1ccc(-c2nc(Cc3ccccc3)sc2C)cc1`, the growth was 4.95% (active).

Consider `CC(=O)c1ccc(C(C)(C)C)cc1`, for which the growth is 100%.

Regarding `C=CC(=O)N(C)[C@H]1C[C@H]2OC(C)(C1OC)n1c3ccccc3c3c4c(c5c6ccccc6n2c5c31)C(=O)NC4` (stereo not given in full), the growth was -11.2% (active).

On to `Cc1ccc(S(=O)(=O)NCCNc2nccc(-c3c(-c4ccc(O)cc4)nc4sccn34)n2)cc1`, for which the growth is 155%.

Consider `Cc1ccc([N+](=O)[O-])c(C)n1`, for which the growth is 115%.

In the case of `CCN(CC)Cc1cc(Nc2c3ccc(Cl)cc3nc3ccc(OC)cc23)ccc1O`, the growth was 72.5%.

As to `COc1ccc(-c2csc3c2-n2cccc2C3=O)cc1O`, the growth is -18.3% (active).

As for `CCN(CC)S(=O)(=O)c1ccc2[nH]c(=O)cc(C(=O)Nc3ccc(OC)cc3OC)c2c1`, the growth is 101%.

In the case of `CN1CCN(CCCOc2cccc3nc(Nc4cc(Cl)cc(Cl)c4)ccc23)CC1`, the growth is 56.4%.

As for `CCOC(=O)[C@@H]1[C@H](c2ccccc2)[C@H]([N+](=O)[O-])[C@H](c2cn(-c3ccccc3)nc2C)N1Cc1ccccc1`, the growth is 77.7%.

`Oc1c(Cl)cc(Oc2cc(Cl)c(O)c(CN3CCOCC3)c2)cc1CN1CCOCC1`: the growth is 86.7%.

As to `CN1C(=O)N(C)C2NC(N/N=C/c3ccccc3)=NC21` (stereo not given), the growth is 99.6%.
